In PubChem BioAssay (NCI) one finds growth inhibition data, which are given here for nine compounds.

The panel holds about 79,000 compounds, 15% with a hit somewhere; the sample as a whole holds those more often. Values without a mark were called inactive. The source made the active and inactive calls. Rule as the data show it: active = growth inhibition above about 70%; inactive = the rest.

Experiment [1] is described as follows: NCI Yeast Anticancer Drug Screen. Data for the rad50 strain (AID 155).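 Also: 0% = growth of vehicle-only cultures of the same strain.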 As to conditions: S. cerevisiae rad50 strain growth inhibition, stronger effect = higher value. The method, boiled down:
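DNA repair mutant yeast, compound exposure, growth read-out; inhibition is taken relative to vehicle.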

A short description of experiment [2]: NCI Yeast Anticancer Drug Screen. Data for the mec2-1 strain (AID 157). Conditions: S. cerevisiae mec2-1 strain, stronger effect = higher value. Summed up: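 Mutant yeast (mec2-1) grown with compound; growth inhibition relative to vehicle control reported.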
Experiment [3] is described as follows: NCI Yeast Anticancer Drug Screen. Data for the sgs1 mgt1 strain (AID 161).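 Also: 0% = growth of cultures given vehicle only.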 As to conditions: S. cerevisiae sgs1 mgt1 strain, stronger effect = higher value. The method, boiled down:
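Yeast cells carrying a defined DNA-repair defect were exposed to test compounds. Growth inhibition was measured relative to vehicle-treated controls.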

A short description of experiment [4]: NCI Yeast Anticancer Drug Screen. Data for the cln2 rad14 strain (AID 165).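 Also: 0% = growth equal to vehicle treated cultures.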 Conditions: S. cerevisiae cln2 rad14 strain, stronger effect = higher value. The method, boiled down:
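Readout is yeast growth inhibition versus vehicle-treated controls, using a strain with cln2 and rad14 alterations exposed to compound.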

A short description of experiment [5]: NCI Yeast Anticancer Drug Screen. Data for the bub3 strain (AID 167). As to conditions: S. cerevisiae bub3 mutant strain, stronger effect = higher value. The method, boiled down: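 In this screen, a yeast mutant lacking normal mitotic checkpoint function is challenged with compound. Relative growth versus vehicle gives the inhibition value.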
A short description of experiment [6]: NCI Yeast Anticancer Drug Screen. Data for the mlh1 rad18 strain (AID 175). As to conditions: S. cerevisiae mlh1 rad18 strain growth inhibition, stronger effect = higher value. The method, boiled down:
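Genetically defined yeast (DNA repair-deficient) exposed to compounds; growth inhibition determined relative to vehicle.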

Setting [7] is: at 5.0 µM (retest, dose inferred, filed as 0.5).
[8] abbreviates: at 50.0 µM (retest, dose inferred, filed as 5.0).

With `CCCCC(CCc1ccccc1[N+](=O)[O-])(C(C)=O)C(=O)OCC` (configuration not stated), the growth inhibition is 4% in experiment [1] (setting [7]); -15% in experiment [1] (setting [8]); 61% in experiment [1] (at 50.0 µM); 4% in experiment [2] (setting [7]); -3% in experiment [2] (setting [8]); 15.7% in experiment [2] (at 50.0 µM). Besides, the growth inhibition was -3% in experiment [3] (setting [7]); 14% in experiment [3] (setting [8]); 33.6% in experiment [3] (at 50.0 µM); 1% in experiment [4] (setting [7]); -11% in experiment [4] (setting [8]); -12.2% in experiment [4] (at 50.0 µM). For the same compound, the growth inhibition in experiment [5] (setting [7]) was 15%; in experiment [5] (setting [8]), 38%; in experiment [5] (at 50.0 µM), 80.5% (active); in experiment [6] (setting [7]), 5%; in experiment [6] (setting [8]), 3%; in experiment [6] (at 50.0 µM), 58.8%.

For `COc1cc(NCC(C)(O)CN2CCC(C)CC2C)c2ncccc2c1` (configuration not stated), the growth inhibition is 14% in experiment [1] (setting [7]); 57% in experiment [1] (setting [8]); 83.2% (active) in experiment [1] (at 50.0 µM); 14% in experiment [2] (setting [7]); 47% in experiment [2] (setting [8]); 50.1% in experiment [2] (at 50.0 µM). For the same compound, the growth inhibition in experiment [3] (setting [7]) was 20%; in experiment [3] (setting [8]), 61%; in experiment [3] (at 50.0 µM), 77% (active); in experiment [4] (setting [7]), 13%; in experiment [4] (setting [8]), 52%; in experiment [4] (at 50.0 µM) it was 79.4% (active). Further, the growth inhibition in experiment [5] (setting [7]) was 7%; in experiment [5] (setting [8]), 54%; in experiment [5] (at 50.0 µM), 80.7% (active); in experiment [6] (setting [7]), 0%; in experiment [6] (setting [8]), 58%; in experiment [6] (at 50.0 µM), 83.7% (active).

Take `CCCC(=O)N(C(=O)CCC)C1=C(Cl)C(=O)c2ccccc2C1=O`: the growth inhibition in experiment [1] (setting [7]) was 55%; in experiment [1] (setting [8]) it was 64%; in experiment [1] (at 50.0 µM), 29.9%; in experiment [2] (setting [7]) it was 95% (active); in experiment [2] (setting [8]), 95% (active); in experiment [2] (at 50.0 µM), 83.1% (active). In addition, the growth inhibition in experiment [3] (setting [7]) is 56%; in experiment [3] (setting [8]), 72% (active); in experiment [3] (at 50.0 µM), 75.1% (active); in experiment [4] (setting [7]), 33%; in experiment [4] (setting [8]), 65%; in experiment [4] (at 50.0 µM) it was 74.2% (active). The growth inhibition in experiment [5] (setting [7]) was 91% (active); in experiment [5] (setting [8]) it was 98% (active); in experiment [5] (at 50.0 µM), 87.4% (active); in experiment [6] (setting [7]) it was 48%; in experiment [6] (setting [8]) it was 64%; in experiment [6] (at 50.0 µM), 86.6% (active).

On to `CCSc1nnc(CSc2nc(-c3ccccc3)c(-c3ccccc3)[nH]2)n1-c1ccccc1`, for which the growth inhibition was 35% in experiment [1] (setting [7]); 35% in experiment [1] (setting [8]); 79.1% (active) in experiment [1] (at 50.0 µM); 30% in experiment [2] (setting [7]); 30% in experiment [2] (setting [8]); 68.7% in experiment [2] (at 50.0 µM). In addition, the growth inhibition in experiment [3] (setting [7]) is 32%; in experiment [3] (setting [8]), 32%; in experiment [3] (at 50.0 µM), 76.7% (active); in experiment [4] (setting [7]) it was 26%; in experiment [4] (setting [8]), 26%; in experiment [4] (at 50.0 µM), 74.5% (active). The growth inhibition was 25% in experiment [5] (setting [7]); 25% in experiment [5] (setting [8]); 63.9% in experiment [5] (at 50.0 µM); 28% in experiment [6] (setting [7]); 28% in experiment [6] (setting [8]); 62.5% in experiment [6] (at 50.0 µM).

Regarding `O=C1C(Cl)=C(Nc2cc(Cl)ccc2Cl)C(=O)c2ccccc21`, the growth inhibition in experiment [1] (setting [7]) was 45%; in experiment [1] (setting [8]) it was 99% (active); in experiment [1] (at 50.0 µM) it was 2.45%; in experiment [2] (setting [7]) it was 63%; in experiment [2] (setting [8]), 98% (active); in experiment [2] (at 50.0 µM), 97.9% (active). For the same compound, the growth inhibition was 68% in experiment [3] (setting [7]); 100% (active) in experiment [3] (setting [8]); 98.7% (active) in experiment [3] (at 50.0 µM); 20% in experiment [4] (setting [7]); 95% (active) in experiment [4] (setting [8]); 78.8% (active) in experiment [4] (at 50.0 µM). Also, the growth inhibition was 96% (active) in experiment [5] (setting [7]); 99% (active) in experiment [5] (setting [8]); 99.5% (active) in experiment [5] (at 50.0 µM); 64% in experiment [6] (setting [7]); 98% (active) in experiment [6] (setting [8]); 99.5% (active) in experiment [6] (at 50.0 µM).

Turning to `NC1OC(COC(=O)c2ccccc2)C(O)C(OC(=O)c2ccccc2)C1OC(=O)c1ccccc1` (configuration not stated), the growth inhibition in experiment [1] (setting [7]) was 0%; in experiment [1] (setting [8]), 97% (active); in experiment [1] (at 50.0 µM) it was 97% (active); in experiment [2] (setting [7]) it was 2%; in experiment [2] (setting [8]), 98% (active); in experiment [2] (at 50.0 µM), 96.8% (active). Further, the growth inhibition in experiment [3] (setting [7]) is 11%; in experiment [3] (setting [8]), 98% (active); in experiment [3] (at 50.0 µM), 97.7% (active); in experiment [4] (setting [7]), 11%; in experiment [4] (setting [8]), 97% (active); in experiment [4] (at 50.0 µM), 95.3% (active). The growth inhibition in experiment [5] (setting [7]) was -1%; in experiment [5] (setting [8]), 98% (active); in experiment [5] (at 50.0 µM), 93.8% (active); in experiment [6] (setting [7]), 4%; in experiment [6] (setting [8]) it was 97% (active); in experiment [6] (at 50.0 µM), 95.8% (active).

For `CC[C@H](CC[C@@H](C)C1CC[C@H]2[C@@H]3CCC4=CC(=O)CC[C@]4(C)[C@H]3CC[C@]12C)C(C)C` (some centres not stated), the growth inhibition was -4% in experiment [1] (setting [7]); 18% in experiment [1] (setting [8]); 50.9% in experiment [1] (at 50.0 µM); -8% in experiment [2] (setting [7]); 65% in experiment [2] (setting [8]); 35.7% in experiment [2] (at 50.0 µM). Also, the growth inhibition in experiment [3] (setting [7]) was -8%; in experiment [3] (setting [8]), 68%; in experiment [3] (at 50.0 µM), 76% (active); in experiment [4] (setting [7]) it was -6%; in experiment [4] (setting [8]) it was 28%; in experiment [4] (at 50.0 µM), 63.3%. The growth inhibition in experiment [5] (setting [7]) is -10%; in experiment [5] (setting [8]), 29%; in experiment [5] (at 50.0 µM), 30.6%; in experiment [6] (setting [7]), 20%; in experiment [6] (setting [8]), 83% (active); in experiment [6] (at 50.0 µM) it was 36%.

As to `COC1OC(CN=[N+]=[N-])C(OC(=O)c2ccccc2)C(OC(C)=O)C1OC(C)=O` (configuration not stated), the growth inhibition in experiment [1] (setting [7]) is -3%; in experiment [1] (setting [8]), -3%; in experiment [1] (at 50.0 µM), 7.35%; in experiment [2] (setting [7]), -24%; in experiment [2] (setting [8]), 23%; in experiment [2] (at 50.0 µM), 9.8%. For the same compound, the growth inhibition in experiment [3] (setting [7]) was -192%; in experiment [3] (setting [8]), -1%; in experiment [3] (at 50.0 µM) it was 18.1%; in experiment [4] (setting [7]), 2%; in experiment [4] (setting [8]) it was -2%; in experiment [4] (at 50.0 µM), 0%. Also, the growth inhibition in experiment [5] (setting [7]) is 61%; in experiment [5] (setting [8]), 73% (active); in experiment [5] (at 50.0 µM), 80% (active); in experiment [6] (setting [7]) it was 13%; in experiment [6] (setting [8]), 13%; in experiment [6] (at 50.0 µM) it was 18.2%.

Regarding `Cc1ccc(C2=C(C#N)C(c3ccccc3)C(C#N)=C(N)O2)cc1` (configuration not stated), the growth inhibition in experiment [1] (setting [7]) is 57%; in experiment [1] (setting [8]), 95% (active); in experiment [1] (at 50.0 µM), 97.5% (active); in experiment [2] (setting [7]), 53%; in experiment [2] (setting [8]) it was 99% (active); in experiment [2] (at 50.0 µM), 98.5% (active). In addition, the growth inhibition is 71% (active) in experiment [3] (setting [7]); 98% (active) in experiment [3] (setting [8]); 97.8% (active) in experiment [3] (at 50.0 µM); 35% in experiment [4] (setting [7]); 99% (active) in experiment [4] (setting [8]); 98.9% (active) in experiment [4] (at 50.0 µM). For the same compound, the growth inhibition in experiment [5] (setting [7]) is 48%; in experiment [5] (setting [8]), 98% (active); in experiment [5] (at 50.0 µM) it was 97.9% (active); in experiment [6] (setting [7]), 59%; in experiment [6] (setting [8]), 98% (active); in experiment [6] (at 50.0 µM), 98.5% (active).
